Hits are enriched below; roughly 1.4% of the tested compounds scored in any of these assays.
PV pol inh = poliovirus RdRp elongation inhibitors, primary screen, biochemical, fluorescence polarization, total intensity. poliovirus polymerase elongation; active compounds read low. 150,000 tested, 0.66% active. % elongation, % (compound at 16.7 µg/mL). Genome polyprotein (Poliovirus type 1 (strain Mahoney)), P03300; in the data active means % elongation below about 90%
Target sequence (P03300 1749-2209 limits assumed): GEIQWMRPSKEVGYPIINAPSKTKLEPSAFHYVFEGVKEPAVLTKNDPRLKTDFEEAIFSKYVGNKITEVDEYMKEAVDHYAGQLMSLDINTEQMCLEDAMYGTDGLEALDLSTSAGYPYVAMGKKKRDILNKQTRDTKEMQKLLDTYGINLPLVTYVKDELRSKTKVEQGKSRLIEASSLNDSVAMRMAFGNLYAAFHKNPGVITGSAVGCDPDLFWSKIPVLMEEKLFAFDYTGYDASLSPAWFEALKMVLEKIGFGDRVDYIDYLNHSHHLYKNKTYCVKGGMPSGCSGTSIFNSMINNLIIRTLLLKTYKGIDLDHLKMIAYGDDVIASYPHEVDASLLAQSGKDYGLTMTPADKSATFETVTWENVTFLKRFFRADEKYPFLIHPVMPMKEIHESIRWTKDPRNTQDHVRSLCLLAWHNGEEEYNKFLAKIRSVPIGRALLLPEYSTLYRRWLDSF
MbtI inh = MbtI salicylate synthase inhibitors, primary screen, biochemical, fluorescence intensity. purified MbtI enzyme, fluorescence intensity read-out. inhibition, % (concentration not given with the values). AID 493033, 2011. P9WFX0. 100,000 tested, 0.89% active; in the data active means inhibition mostly above about 56%, no sharp cut-off; inactive means mostly below about 77%
MenB inh = M. tuberculosis MenB inhibitors, primary screen, biochemical, absorbance; 1,4-dihydroxy-2-naphthoyl-CoA synthase (Mycobacterium tuberculosis (strain ATCC 25618 / …; MenB enzyme assay, absorbance read-out; inhibition, % (test concentration not listed); 100,000 tested, 0.43% active; in the data active means inhibition above about 21%, passing the limit was not always enough
Of the large screens only hits and unclear results are named; the others gave an inactive call; ! = not active in a repeat.

CCN(CC)C(=O)c1csc(Nc2ccc(OC)cc2)n1	none
S=C(c1cccc(OCc2ccccc2)c1)N1CCCCC1	MbtI inh 73
COc1ccc(-c2csc(=Nc3cc(C(=O)O)ccc3C)o2)cc1	PV pol inh 86 (no result: MbtI inh)
CC(C)NC(=O)COCc1cc(-c2ccco2)on1	none
CC(C)NC(=S)N/N=C/c1cccc(O)c1	none
O=C1CCCCCN1Sc1ccccc1	MbtI inh 70
Cc1ccc(S(=O)(=O)NC23CC4CC(C2)CC(C(=O)O)(C4)C3)cc1	none
NC1CCc2cc(O)c(O)cc2C1 (stereo not given)	MbtI inh 93 (no result: MenB inh)
O=C(Cn1c2ccc(F)cc2c2nc3n(c(=O)c21)CCS3)N1CCCC1	MenB inh 30.3
N#CCc1ccc(OC(F)F)cc1	PV pol inh 31.0
NC(=S)NN1N=C(c2ccccc2)CC1=O	none
FC(F)(F)c1ccccc1/C=N/n1cn[nH]c1=S	none
CCOC(=O)N1CCC(=NNC(=S)Nc2ccc(Cl)cc2Cl)CC1	none
CN(C)CCNC(=O)c1ccc(N2CCOc3ccccc32)s1	none
CCn1c(CNC(=O)NCc2ccccc2)nnc1SC	none
CCOC(=O)C1=C(C)NC(=S)NC1c1ccc(-c2ccccc2Cl)o1 (stereo not given)	MenB inh 60
O=S(=O)(c1cccs1)n1ccnc1	none
O=C(Cc1nc2ccccc2[nH]1)c1cccs1	PV pol inh 22 (no result: MenB inh)
Cc1nc2ccc(S(=O)(=O)N(C)CC(=O)NC3CCCC3)cc2s1	none
Nn1c(SC(C(=O)N2CCCCC2)c2ccccc2)nnc1C1CC1 (stereo not given)	none
CC(C)(C)C(=O)NC1CCN(CC(=O)Nc2ccccc2)CC1	none
Cc1ccc(-c2onc3ccc(C(=O)NCCO)cc23)cc1	none
Cc1ccc(C)n1CC1CCCO1 (stereo not given)	none (no result: MenB inh)
Nc1nc(-c2ccccc2)cc(=O)[nH]1	none (no result: PV pol inh, MenB inh)
O=C1c2ccccc2C(=O)C1c1ccc(OC(F)F)cc1	MbtI inh 80
O=C(OCc1ncc(-c2ccccc2)o1)c1nc(-c2ccccc2)n(-c2ccccc2)n1	none
Cc1onc(-c2ccccc2)c1C(=O)OCC(=O)c1ccc2[nH]c(=O)[nH]c2c1	PV pol inh 76
COc1ccc2c(c1)c1c3n2CCN(C2CCCCC2)C3=NCC1	none
NNc1nnc(-c2ccccc2)c(-c2ccccc2)n1	MbtI inh 73
CCc1ccc(NC(=O)CSc2nc3n[nH]c(C)c3c(=N)n2-c2ccc(C)cc2)cc1	PV pol inh 86 (no result: MbtI inh, MenB inh)
Cc1cc(C)nc(SCCN(C)C)n1	none (no result: PV pol inh, MenB inh)
CC(=O)c1c(CC(=O)O)[nH]n(-c2nc3ccccc3s2)c1=O	MbtI inh 60
Cc1cc(COC(=O)C23CCC(=O)N2c2ccccc2C(=O)N3C2CC2)no1 (stereo not given)	none
CCCCN(CC)CCCNC(=O)c1cc2c(-c3ccc(OC)c(OC)c3)nn(C)c2s1	PV pol inh 80.0 (no result: MbtI inh, MenB inh)
O=C1c2ccccc2-c2n[nH]c(=S)nc21	PV pol inh 76
CS/C(N)=N/S(=O)(=O)c1ccc(C)cc1	none
Cc1ccccc1CSCc1nc2ccccc2c(=O)n1CC#N	none
O=C(Cc1ccc(Cl)cc1)NCCCn1ccnc1	none (no result: MbtI inh)
Cn1nc(C(=O)N(Cc2cccs2)C2CCCC2)c2c1-c1ccccc1SC2	none
CCc1cc(C(=O)O)c(NC(=O)c2ccc(Br)cc2)s1	none (no result: MenB inh)
O=C(c1cnc(N2CCCC2)nc1)N1CCOCC1	none
CN1/C(=C\C(=O)CN2CCOCC2)C(C)(C)c2ccccc21	none
CSc1ccccc1N1C(=O)C=CC1=O	MbtI inh 101
CCOC(=O)c1c(NC(=O)c2cc(-c3ccc(OC)c(OC)c3)on2)sc(C)c1C	none (no result: MbtI inh, MenB inh)
CCOC(=O)c1sc(NC(=O)c2cc(C(C)C)on2)c(C(=O)OCC)c1C	none
OCCSc1n[nH]c(-c2ccccc2)n1	none
CN(C)S(=O)(=O)c1ccc(SCc2cc3c(cc2Br)OCO3)nc1	none
Cc1cc2n(n1)C(c1cc(C(C)(C)C)c(O)cc1O)Nc1c(C)cccc1-2 (stereo not given)	none
Cc1ccc(S(=O)(=O)N(C)C)cc1	none (no result: MenB inh)
CC(NC(=O)COc1ccccc1)C(=O)N1CCC(=O)CC1 (stereo not given)	none
Cc1nc2ccccc2nc1CSc1nnc2ccccn12	none
CC(C)(C)n1cnc2cc(N=Cc3ccccc3O)ccc21	none
COc1ccc(-c2nc(=S)n(CN3CCOCC3)[nH]2)cc1	none (no result: MbtI inh)
CCC(Sc1ncc(S(=O)(=O)c2ccc(C)c(C)c2)c(=O)[nH]1)C(=O)Nc1ccc(OC)cc1 (stereo not given)	none
CCN(CC)c1ccc(NC(=S)Nc2ccc(S(N)(=O)=O)cc2)cc1	MbtI inh 63
CC(=C/C(=O)O)/C=C/c1ccccc1	none
N#CCn1c(C[S+]=C=N)nc2ccccc2c1=O	MbtI inh 84.3
O=C(CSC1=NCCc2ccccc21)c1ccccc1Cl	PV pol inh 68
S=c1nc(-c2ccccc2)[nH]n1CN1CCc2ccccc2C1	MbtI inh 95.7
COc1ccc(S(=O)(=O)N2CCC(NC(=O)NC3CCCC3)CC2)cc1	none
CCc1ccc(N(Cc2cc(=O)n3ccccc3n2)C2=NC3CS(=O)(=O)CC3S2)cc1 (stereo not given)	none
CN(C)CCNCc1ccc(-c2ccccc2)o1	MenB inh 61
Cc1ccc(NC(=O)CN(C)Cn2nc(-c3ccco3)oc2=S)cc1	none
COc1ccc(C(c2ccc3cccnc3c2O)N2CCOCC2)cc1 (stereo not given)	MbtI inh 98.2
COc1cc2nc(C)n(C(=S)S)c2cc1OC	PV pol inh 78.0
O=c1c2ccccc2n2c(=S)[nH]nc2n1-c1ccccc1	PV pol inh 89, MbtI inh 94
CNCc1n[nH]c2c1CCCC2	none
Cc1[nH]c(=S)[nH]c1Cc1ccccc1	MbtI inh 96.5 (no result: PV pol inh)
CCOc1ccc(N2C(=O)CC(Sc3nccc(C)n3)C2=O)cc1 (stereo not given)	none
CC(C)Cn1c(SCCc2ccccc2)nnc1-c1cccc(S(=O)(=O)N2CCOCC2)c1	none
COc1ccccc1C(=O)n1cc(C)cn1	none
Cc1ccc(O)c(C(=O)c2cnn3c(=S)[nH]nc3c2)c1	PV pol inh 71.0
Cc1nc2c3ccccc3nc(NNC(=O)CCC(=O)NC3CCCC3)n2n1	none
Nc1nc2ccc(SC(F)F)cc2s1	none
Cc1ccccc1N1CC23C=CC(O2)C(C(=O)OC(C)C)C3C1=O (stereo not given)	none
CC(C)CS(=O)(=O)C1=NN2C(=N)/C(=C\c3ccco3)C(=O)N=C2S1	none
Nc1ccc(Oc2ccccc2)cc1	none
CN(Cc1ccccc1)C(=O)COC(=O)c1cc(=O)c2ccccc2o1	none
CC1(C)Cc2c(c(N3CCNCC3)[nH]c(=S)c2C#N)CO1	MbtI inh 94.5
CC1CCCN(S(=O)(=O)c2cccc(S(C)(=O)=O)c2)C1 (stereo not given)	none
O=C(c1c(Cl)nc2sccn12)N1CCOCC1	none (no result: MenB inh)
CCOc1ccccc1NC(=O)CSc1nc(O)cc(=O)n1C1CCCC1	none (no result: PV pol inh)
COc1ccc(Cc2nn3c(-c4ccccc4Br)nnc3s2)cc1	none
Cc1cccc(C)c1OCc1nc2c3cnn(-c4ccccc4F)c3ncn2n1	PV pol inh 75 (no result: MbtI inh, MenB inh)
CC(C)C1=NC(C(F)(F)F)(C(F)(F)F)NN1c1ccccc1	none
Cc1ccccc1N1C(=O)Cc2ccccc2C1=O	PV pol inh 48.0
COc1ccc(CN(C)Cc2nc3cc(Cl)ccc3c(=O)[nH]2)c(OC)c1	none
CCOC(=O)c1c(NC(=O)c2cc(-c3ccccc3OC)on2)sc(C)c1C	PV pol inh 73 (no result: MbtI inh, MenB inh)

Source: PubChem
